Assay results as given in paper PMC5540273 (PLoS ONE, 2017).

Legend:
Details in all cases: concentration: 1 μM, replicates: in singlicate; n = 1
[1] = tested on: T1, RSK1(Kin.Dom.2-C-terminal)
T1 construct: gene RPS6KA1

[2] = tested on: T2, RSK2(Kin.Dom.1-N-terminal)
T2 construct: gene RPS6KA3

[3] = tested on: T3, RSK2(Kin.Dom.2-C-terminal)
T3 construct: gene RPS6KA3

[4] = tested on: T4, RSK3(Kin.Dom.1-N-terminal)
T4 construct: gene RPS6KA2

[5] = tested on: T5, RSK3(Kin.Dom.2-C-terminal)
T5 construct: gene RPS6KA2

[6] = tested on: T6, RSK4(Kin.Dom.1-N-terminal)
T6 construct: gene RPS6KA6

[7] = tested on: T7, RSK4(Kin.Dom.2-C-terminal)
T7 construct: gene RPS6KA6

S6K1 = tested on: S6K1
SBK1 = tested on: SBK1
SGK2 = tested on: SGK2
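Also: KINOMEscan kinase panel screen.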

Structure (SMILES) | %Inh [1] [%] | %Inh [2] [%] | %Inh [3] [%] | %Inh [4] [%] | %Inh [5] [%] | %Inh [6] [%] | %Inh [7] [%] | %Inh (S6K1) [%] | %Inh (SBK1) [%] | %Inh (SGK2) [%]
COc1nccc(-c2c(-c3ccc(F)cc3)ncn2CCCN2CCOCC2)n1 [SB-282852] | 11 | 27 | 17 | 0 | 38 | 0 | 36 | 29 | 0 | 36
Cc1ccc(NC(=O)Nc2ccc(Cl)cc2)cc1-c1ccc(C(=O)Nc2ccncc2)cc1 [GSK1398472] | 0 | 2 | 6 | 15 | 0 | 0 | 20 | 8 | 19 | 8
COc1ccc(Nc2nccc(-c3ccc(NC(=O)c4cc5cc(F)ccc5[nH]4)cc3)n2)cc1 [GSK1229496] | 36 | 0 | 20 | 0 | 0 | 20 | 6 | 1 | 17 | 0
Nc1cccc(-c2ccc3c(N)n[nH]c3c2)n1 [GSK2192730] | 21 | 3 | 0 | 6 | 19 | 0 | 17 | 7 | 2 | 6
O=C(Nc1n[nH]c2nc(-c3cccs3)c(Br)cc12)C1CC1 [SB-735297] | 0 | 22 | 0 | 0 | 0 | 98.9 | 20 | 22 | 11 | 27
CC[C@@H]1CO[C@H](C(=O)Nc2ccccc2)CN1c1cc(-c2ccc3c(N)n[nH]c3c2)nc(NC)n1 [GSK2376236] | 31 | 0 | 2 | 26 | 16 | 0 | 7 | 0 | 0 | 0
O=c1cc(N2CCOCC2)nc2n(Cc3ccccc3F)ccn12 [GSK2297428] | 0 | 0 | 0 | 3 | 0 | 0 | 0 | 0 | 0 | 0
COc1cc2ncnc(Nc3cccc(Br)c3)c2cc1OC.Cl [GI230329] | 11 | 11 | 5 | 0 | 0 | 0 | 15 | 0 | 16 | 2
CC(=O)c1c(C)c2cnc(Nc3ccn(C)n3)nc2n(C2CCCC2)c1=O | 4 | 0 | 0 | 0 | 0 | 0 | 0 | 0 | 0 | 0
Cn1cncc1C(=O)NC1CCN(c2ccnc(Nc3ccc(F)cc3)n2)C1 (stereo not shown) [GSK1379717] | 12 | 5 | 0 | 0 | 12 | 0 | 15 | 7 | 16 | 7
Cc1ccc(NC(=O)Nc2ccc(Cl)c(C(F)(F)F)c2)cc1-c1ccc(C(=O)Nc2ccncc2)cc1 [GSK1398470] | 3 | 5 | 0 | 9 | 14 | 2 | 22 | 15 | 64 | 0
COc1ccc(Nc2nccc(N3CCC(NC(=O)c4cc5ccccc5s4)C3)n2)cc1 (stereo not shown) [GSK1379738] | 4 | 10 | 4 | 1 | 0 | 0 | 0 | 0 | 2 | 0
CCn1c(-c2c(N)noc2C)nc2cnccc21 [SB-737856] | 0 | 16 | 8 | 15 | 0 | 0 | 22 | 0 | 15 | 0
Cc1c(Cn2c3ccccc3n3c(=O)cc(N4CCOCC4)nc23)cccc1C(F)(F)F [GSK2306394] | 0 | 4 | 30 | 5 | 1 | 0 | 11 | 0 | 9 | 0
O=C(Nc1n[nH]c2nc(-c3cccs3)c(Br)cc12)C1CCCC1 [SB-743341] | 0 | 15 | 0 | 0 | 0 | 26 | 0 | 2 | 0 | 0
CC(C)c1ccc(O)cc1Nc1ccnc2ccc(C(F)(F)F)cc12 [GW482059] | 0 | 0 | 10 | 0 | 7 | 0 | 0 | 0 | 5 | 0
O=C(Nc1n[nH]c2cc(-c3ccsc3)ccc12)C1CC1 [SB-732932] | 19 | 27 | 0 | 71 | 16 | 29 | 24 | 13 | 44 | 4
O=C1NC(=O)C(c2ccc(Cl)cc2)=C1Nc1ccc(O)cc1 [SB-340867] | 0 | 13 | 0 | 0 | 0 | 0 | 0 | 0 | 0 | 0
Cc1cnc(N)c(/C=C/c2cncc(C(=O)NCCc3ccc(Cl)cc3Cl)c2)c1.Cl [GSK190937] | 0 | 0 | 2 | 0 | 0 | 0 | 20 | 0 | 19 | 0

Structure (SMILES) | %Inh [1] [%] | %Inh [2] [%] | %Inh [3] [%] | %Inh [4] [%] | %Inh [5] [%] | %Inh [6] [%] | %Inh [7] [%] | %Inh (S6K1) [%] | %Inh (SBK1) [%] | %Inh (SGK2) [%]
O=C(Nc1n[nH]c2nc(-c3ccco3)c(Br)cc12)C1CCN(Cc2ccccc2)C1.O=C(O)[C@H](O)[C@@H](O)C(=O)O (stereo not shown) [SB-742034] | 0 | 35 | 0 | 6 | 0 | 16 | 12 | 23 | 19 | 27
Cc1ccc(NC(=O)c2ccc(Cl)cc2)cc1-c1ccc(C(=O)Nc2ccncc2)cc1 [GSK1398467] | 0 | 4 | 2 | 8 | 22 | 0 | 10 | 7 | 0 | 0
CNc1cc(-c2ccc3c(N)n[nH]c3c2)nc(N)n1 [GSK2224810] | 26 | 14 | 0 | 1 | 0 | 37 | 37 | 0 | 7 | 0
Cc1ccc(NC(=O)Nc2ccccc2F)cc1-c1ccc(C(=O)Nc2ccncc2)cc1 [GSK1398477] | 0 | 9 | 6 | 20 | 0 | 0 | 14 | 13 | 28 | 0
Cc1ccccc1-c1cc(-c2c[nH]nc2-c2ccccn2)ccn1 [GW680061] | 14 | 10 | 15 | 2 | 0 | 0 | 22 | 2 | 0 | 0
Cc1c(Cn2c(C)c(C)n3c(=O)cc(N4CCOCC4)nc23)cccc1C(F)(F)F [GSK2328680] | 0 | 0 | 2 | 7 | 0 | 0 | 5 | 0 | 22 | 0
Cc1ccc(-c2nc(Nc3ccncc3)c3ccccc3n2)s1 [GSK189015] | 18 | 7 | 21 | 3 | 12 | 0 | 28 | 0 | 4 | 4
COC(=O)C(NC(=O)NC1CCN(c2ccnc(Nc3ccc(F)cc3)n2)C1)c1ccccc1 (stereo not shown) [GSK1379712] | 18 | 0 | 38 | 0 | 11 | 0 | 7 | 0 | 8 | 8
CS(=O)(=O)Cc1ccc(Nc2nccc(-c3c(-c4cccc(NC(=O)C5CCCCC5)c4)nn4ncccc34)n2)cc1 [GSK350559] | 33 | 13 | 11 | 12 | 0 | 17 | 9 | 24 | 34 | 40
FC(F)(F)c1ccccc1-c1cc(-c2c[nH]nc2-c2ccccn2)ccn1 [GW679396] | 13 | 0 | 0 | 6 | 0 | 0 | 22 | 0 | 13 | 0
Cc1ccccc1Cn1ccn2c(=O)cc(N3CCOCC3)nc12 [GSK2269905] | 0 | 9 | 20 | 11 | 0 | 0 | 17 | 0 | 4 | 0
c1ccc(-c2ccnc3[nH]ccc23)cc1 [SB-693578] | 0 | 30 | 27 | 0 | 0 | 29 | 17 | 26 | 17 | 4
NS(=O)(=O)c1cccc(N/C=C2\C(=O)Nc3ccc(S(=O)(=O)Cc4c(Cl)cccc4Cl)cc32)c1 [GSK398099] | 100 | 6 | 0 | 10 | 0 | 0 | 2 | 0 | 21 | 8
CC(=O)c1cccc(NC(=O)NC2CCN(c3ccnc(Nc4ccc(F)cc4)n3)C2)c1 (stereo not shown) [GSK1379710] | 14 | 0 | 30 | 17 | 6 | 0 | 21 | 0 | 5 | 0
CS(=O)(=O)CCNCc1nc(-c2ccc3ncnc(Nc4ccc5c(cnn5Cc5ccccc5)c4)c3c2)cs1.Cl.Cl [GW569716] | 0 | 0 | 0 | 0 | 4 | 0 | 5 | 5 | 0 | 7
CNc1nc(-c2ccc3c(N)n[nH]c3c2)cc(N2C[C@@H](C(=O)Nc3ccccc3)CC[C@H]2C)n1 [GSK2298859] | 0 | 0 | 0 | 7 | 3 | 0 | 23 | 0 | 4 | 0
COc1cccc(C2=C(Nc3cc(Cl)c(O)c(Cl)c3)C(=O)NC2=O)c1 [SB-390767] | 0 | 11 | 37 | 0 | 0 | 0 | 0 | 20 | 0 | 11
COc1ccc2cc(-c3nc(-c4ccccc4C(C)C)[nH]c3-c3ccncc3)ccc2c1 [SB-660566] | 0 | 3 | 18 | 19 | 0 | 25 | 11 | 8 | 2 | 0
